Compounds with a hit are over-represented: about 3.4% of the library has one in this group of screens.
GCN5L2 inh: blocks human GCN5L2 histone acetyltransferase; 390,000 compounds, 0.21% hits; GCN5L2 HAT assay, ThioGlo1 CoA-SH fluorescence; Potency, µM (highest dose often 58.9 µM), without a hit: top-dose activity change, negative = inhibition, hits mostly inhibitors; note: % is set by controls: 0 for no effect and ±100 for the full control effect
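Free CoA generated was detected with ThioGlo1 (50uM) fluorescence at Ex340nm/Em540nm, read immediately and after 20 min at room temperature. Enzyme, 20 nM in HEPES pH 7.5 buffer, saw compounds 15 min before adding 75uM H3(1-25) peptide and 70uM acetyl-CoA.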
GLS inhibitor: blocks human kidney-isoform glutaminase activity. O94925. GLS enzymatic activity, qHTS titration. Potency, µM (top dose mostly 45.5 µM), without a hit: at the highest dose activity change, negative = inhibition, hits mostly inhibitors. 410,000 compounds, 0.21% hits; note: % is set by controls: 0 for no effect and ±100 for the full control effect
Target sequence (O94925 whole entry, looked up, canonical isoform): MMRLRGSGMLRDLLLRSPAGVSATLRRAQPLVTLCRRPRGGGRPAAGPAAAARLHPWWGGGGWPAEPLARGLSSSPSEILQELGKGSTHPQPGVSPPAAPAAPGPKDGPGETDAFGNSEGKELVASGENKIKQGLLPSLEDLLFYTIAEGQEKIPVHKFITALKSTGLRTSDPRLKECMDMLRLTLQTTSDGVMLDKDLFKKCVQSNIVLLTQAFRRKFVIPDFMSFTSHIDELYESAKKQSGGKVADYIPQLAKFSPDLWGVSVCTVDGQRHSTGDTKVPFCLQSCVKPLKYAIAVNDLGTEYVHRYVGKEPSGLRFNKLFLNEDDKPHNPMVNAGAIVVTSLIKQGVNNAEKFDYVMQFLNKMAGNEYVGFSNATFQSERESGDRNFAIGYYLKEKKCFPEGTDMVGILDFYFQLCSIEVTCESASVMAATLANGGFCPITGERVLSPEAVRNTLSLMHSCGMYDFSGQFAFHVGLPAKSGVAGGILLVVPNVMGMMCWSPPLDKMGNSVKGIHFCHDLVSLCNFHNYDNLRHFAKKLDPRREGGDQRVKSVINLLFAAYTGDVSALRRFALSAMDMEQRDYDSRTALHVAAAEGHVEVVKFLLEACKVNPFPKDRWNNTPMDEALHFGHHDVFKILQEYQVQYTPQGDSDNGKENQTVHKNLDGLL
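hKGA in 45 mM KH2PO4 (pH 8.2), 0.02% Tween-20 with compound, then 1mM L-Glutamine (stock as added) plus glutamate oxidase/HRP/Amplex red coupling mix. Fluorescence read initially and after 30 min at RT; signal change reflects glutamate formation.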
Mito fusion yeast: mitochondrial division inhibition or fusion activation; S. cerevisiae fusion-defective mutant growth rescue, CellTiterGlo 48 h; Potency, µM (doses to about 46.1 µM), inactives show at the highest dose growth rescue (activation), usual class: activators; 320,000 compounds, 0.23% hits; note: % of control where 0% means no effect; nearly all actives have a fitted effect of over 45% in size
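Compounds are tested for their ability to restore growth of mitochondrial fusion-defective yeast strains at non-permissive 37C in YPEG medium over 48 hours. Viability is quantified by luciferase luminescence.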
PLK1 PBD inh: inhibitors of human PLK1 polo-box domain binding. P53350. Plk1 PBD binding of FITC phosphopeptide, fluorescence polarization. Potency, µM, inactives show max response, negative = inhibition, hits mostly inhibitors. 360,000 compounds, 2.8% hits. AID 720504; note: series mostly up to about 57 µM; % is set by controls: 0 for no effect and ±100 for the full control effect; nearly all actives have a fitted effect of over 65% in size
VDR inhibitor: inhibitors of human vitamin D receptor; P11473; VDR-SRC2-3 peptide fluorescence polarization, 2 h; Potency, µM, for inactives: max response, negative = inhibition, most hits filed as inhibitors; 400,000 compounds, 0.93% hits; AID 504847; note: % is set by controls: 0 for no effect and ±100 for the full control effect
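Two reagent solutions held at 4 deg C in the dark were dispensed, compounds pinned at 23 nl, and the mixture incubated 2 h at room temperature. Read-out: fluorescence polarization of VDR–SRC2-3 peptide binding.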
PKM2 act: PKM2 (human) enzyme activation. purified PKM2, Kinase-Glo ATP luminescence, activation; response scale: 0% is enzyme alone, no compound. AID 1631. 260,000 compounds, 0.34% hits. Potency, µM (top dose mostly 57.5 µM), for inactives: top-dose activation, hits mostly activators. P14618; note: % is set by controls: 0 for no effect and ±100 for the full control effect; nearly all actives have a fitted effect of over 55% in size
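hPK-M2, >95% pure; 0.1 mM ADP / 0.5 mM PEP final; imidazole pH7.2 buffer w/ 7 mM MgCl2, 50 mM KCl; 1 h RT; Kinase-Glo lum. Intermediate enzyme activity for dual inhibitor/activator qHTS.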
Numbers without * were called inactive; ? = inconclusive; / = no result given; ! = a repeat was not active; [ ] = another dose, or the depositor's remark. Calls come from the whole dose curve; as a rule, active = well fitted curve in the direction sought with a large enough effect; inconclusive = small, poorly fitted or top-dose-only effect, or another doubt; inactive = no such curve, though single readings can be large; an effect the other way counts as inactive or inconclusive. Potency is the fitted concentration of half-maximal effect.

SMILES	GCN5L2 inh	GLS inhibitor	Mito fusion yeast	PLK1 PBD inh	VDR inhibitor	PKM2 act
Nc1c(C=C2C=CC(=O)C=C2)c(=O)nc2snc(SCc3ccccc3)n12	-12%	-4%	-8%	21µM*	-20%	-3%
O=C1CSC(=Nc2ccccc2)N1Cc1ccccc1	-10%	-1%	11%	-12%	-9%	3%
Cn1c(Cc2cccs2)n[nH]c1=S	1%	26%	-8%	27µM*	-25%	-2%
O=C(NCc1ccccc1OC(F)(F)F)C1CCC(=O)N(Cc2ccccn2)C1 (stereo not given)	-5%	?	-8%	12µM*	?	/
CCN(CC)C(=O)c1c(NC(=O)c2ccccc2)sc(C)c1C	0%	4%	2%	-2%	2%	12%
Nc1c(C(=O)Nc2ccccc2)sc2nc(-c3cccnc3)ccc12	0%	/	17%	/	/	11µM*
O=c1[nH]cnc2c1nc(Cl)n2C1OC(CO)C(O)C1O (stereo not given)	3%	/	/	/	1%	/
COc1ccccc1NC(=O)Cc1nnc(SCC(=O)Nc2ccccc2F)n1C	-1%	-13%	-2%	12µM*	?	10%
CC[C@H](C)[C@H](NC(=O)[C@H](CCC(=O)O)NC(=O)[C@@H](N)CO)C(=O)N[C@@H](CCC(N)=O)C(=O)N[C@@H](CC(C)C)C(=O)N[C@@H](CCSC)C(=O)N[C@@H](Cc1cnc[nH]1)C(=O)N[C@@H](CC(N)=O)C(=O)N[C@@H](CC(C)C)C(=O)NCC(=O)N[C@@H](CCCCN)C(=O)N[C@@H](Cc1cnc[nH]1)C(=O)N[C@@H](CC(C)C)C(=O)N[C@@H](C)C(=O)N[C@@H](CO)C(=O)N[C@H](C(=O)N[C@@H](CCC(=O)O)C(=O)N[C@@H](CCCNC(=N)N)C(=O)N[C@@H](CCSC)C(=O)N[C@@H](CCC(N)=O)C(=O)N[C@@H](Cc1c[nH]c2ccccc12)C(=O)N[C@@H](CC(C)C)C(=O)N[C@@H](CCCNC(=N)N)C(=O)N[C@@H](CCCCN)C(=O)N[C@@H](CCCCN)C(=O)N[C@@H](CC(C)C)C(=O)N[C@@H](CCC(N)=O)C(=O)N[C@@H](CC(=O)O)C(=O)N[C@H](C(=O)N[C@@H](Cc1cnc[nH]1)C(=O)N[C@@H](CC(N)=O)C(=O)N[C@@H](Cc1ccccc1)C(=O)O)C(C)C)C(C)C	-16%	/	/	/	7%	/
Cc1ccc(OCC(=O)NCCNC(=O)c2ccccn2)cc1	6%	-12%	0%	-14%	2%	/
O=S(=O)(c1ccccc1)N(F)S(=O)(=O)c1ccccc1	-19%	2%	-1%	27µM*	-26%	/
CC(=O)Nc1ccc(-c2csc(NC(=O)CCCc3cccs3)n2)cc1	-3%	-3%	-6%	-2%	-1%	-19%
COc1ccccc1Cc1c(-c2ccco2)nc2ccc(Cl)cn12	/	-3%	/	?	/	/
CCOC(=S)SCC(=O)Nc1nccs1	-3%	-11%	2%	-24%	-27%	18µM*
CC#CCN1c2ccccc2[C@]23C[C@@H](C(=O)OC)N(S(=O)(=O)c4ccc([N+](=O)[O-])cc4)C2=NC(C(=O)OC)=C(C(=O)OC)[C@H]13	/	/	/	/	/	-2%[11.5 µM]
CCOC(=O)N/N=C/c1ccc(OCCSc2ccc(Cl)cc2)c(OCC)c1	-11%	-2%	35µM*	-5%	0%	0%
O=C1CSC(=S)N1/N=C/c1cc(Br)ccc1O	?	/	2%	/	/	-54%
Cc1ccc(NC(=O)CSc2ccc(Br)cc2)cc1S(=O)(=O)N1CCOCC1	-6%	2%	1%	12µM*	-27%	/
Cc1cc(NC(=O)CCC(=O)N(CC2CCCO2)C(C(=O)NC2CCCC2)c2cccnc2)no1 (stereo not given)	-6%	23%	2%	27µM*	-17%	-2%
Cc1sc2ccccc2[n+]1CC(=O)c1ccccc1	-1%	34%	8%	21µM*	28µM*	5%
CN(C)/C=C/c1c([N+](=O)[O-])c2ccc(O)cc2n1-c1ccccc1	-19%	8.9µM*	6%	0%	?	15%
O=c1cc(O)c(Cl)c[nH]1	5%	8%	/	/	6%	/
O=c1cc(-c2ccc(O)cc2)oc2cc(O[C@@H]3O[C@H](CO)[C@H](O)[C@H](O)[C@H]3O)cc(O)c12	/	/	/	/	6%	/
Cc1ccc(CNC(=O)CCS(=O)(=O)c2cc3c(cc2Cl)NC(=O)CO3)cc1	-4%	36%	0%	27µM*	?	/
CC(C)NC(=S)n1cc(C(=O)c2cc(Cl)cc(Cl)c2O)cn1	-9%	8%	11%	-6%	-1%	/
SMILES	GCN5L2 inh	GLS inhibitor	Mito fusion yeast	PLK1 PBD inh	VDR inhibitor	PKM2 act
CCOC(=O)C(=O)Nc1sc(C(=O)N(CC)CC)c(C)c1C#N	0%	1%	6%	-16%	-9%	7%
COc1ccc2c(c1)C(c1ccc(C)cc1)CC(=O)O2 (stereo not given)	-6%[88.6 µM]	/	/	/	-4%	/
O=c1[nH][nH]c2c1[C@H](c1ccccc1)O[C@H](C1CCCCC1)C2	/	3%	/	12µM*	/	/
COC(=O)C1CC1C(NC(=O)[C@H]1CCCCN1)c1ccccc1 (stereo not given in full)	/	/	/	/	/	-1%
COc1cccc(-c2nc(NCc3cccs3)c3ccccc3n2)c1	?	/	/	/	50µM*	/
O=C(O)CCCN=CC1=C(O)CNC1=O	-1%	3%	-10%	30µM*	?	3%
Cc1ccc2occ(CC(=O)Nc3ccc(Cl)c(C(F)(F)F)c3)c2c1	-14%	2%	/	/	-12%	/
Nc1c(C(=O)c2ccc(Cl)cc2)oc2ccccc12	-10%	6%	25µM*	-17%	4%	3%
O=C(Nc1ccc(Cl)cc1)N1CCN(c2ccccc2)CC1	-5%	30%	24%	27µM*	-9%	0%
Cc1c2cnn(-c3ccccc3)c(=O)c2c(C)n1CC(=O)Nc1ccccc1Br	2%	-3%	/	/	12%	/
C=CCNc1nc(-c2ccccc2)c(C(=O)OCC)cc1C#N	0%	-14%	2%	24µM*	-12%	1%
O=C1c2ccccc2NC(c2cc(Br)c3c(c2)OCO3)N1Cc1ccco1 (stereo not given)	/	/	/	/	-19%	/
COC(=O)c1cc(OC)c(OC)cc1NC(=O)CCCCCN1C(=O)CCC1=O	-8%	-4%	-1%	30µM*	-4%	10%
Cc1nn(C)c(C)c1S(=O)(=O)N1CCCC(C(=O)N2CCN(c3ccc(Cl)cc3)CC2)C1 (stereo not given)	-5%	?	4%	3.4µM*	-18%	14%
COc1ccc(CCN2CCCn3c2nc2c3c(=O)n(CC(N)=O)c(=O)n2C)cc1OC	-25%	-10%	15%	5%	1%	/
CCCCC(C(=O)O)C(C)CC(=O)Nc1nncs1 (stereo not given)	-5%	2%	0%	21µM*	-23%	?
O=C1c2cccc3c2[C@@H](CCC3)CN1[C@@H]1CN2CCC1CC2	-1%	9%	/	/	1%	/
CC1=C(C(=O)N(C(C)C)C(C)C)CC(CC(=O)NCCN2CCOCC2)C(=O)N1CCCN1CCCC1=O (stereo not given)	/	10%	/	-8%	/	/
COc1ccc2c(c1)CC/C2=N\OC(=O)c1ccccc1OC	-3%	-5%	35µM*	-24%	-5%	-15%
Cc1nnc(NC(=O)CSc2ccc(-c3cccnc3)nn2)s1	2%	-3%	7%	-14%	-8%	2.8µM*

Screening data deposited in PubChem BioAssay by National Center for Advancing Translational Sciences (NCATS).
